Source: PubChem BioAssay (NCI)
Compounds without any hit were thinned out: in the full panel of roughly 83,000, 20% have a hit.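 Compound tested at a single concentration for 48 hours in 96-well plates; a percent growth value below 10 was scored as active.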 Calls of active or inactive are those of the source.

What was measured:
Test in all cases: NCI-60 one-dose screen, 48 h (100 = growth as untreated, 0 = no growth, -100 = all killed)
Settings in all cases: 10 µM unless noted
[1] = tested on: RPMI-8226 leukemia
[2] = tested on: OVCAR-8 ovarian
[3] = tested on: OVCAR-5 ovarian
[4] = tested on: OVCAR-4 ovarian
[5] = tested on: IGROV1 ovarian
[6] = tested on: OVCAR-3 ovarian
[7] = tested on: NCI/ADR-RES ovarian
[8] = tested on: T-47D breast
[9] = tested on: HS 578T breast
[10] = tested on: SK-OV-3 ovarian

Measured: growth

O=c1c(-c2nc3ccccc3[nH]2)cc2ccccc2n1Cc1cn(Cc2ccc(N3CCOCC3)cc2)nn1
active: [4] 6.82%
inactive: [1] 80.4% | [2] 37.4% | [3] 77.3% | [5] 40% | [6] 83.5% | [7] 68.8% | [8] 71.4%

Brc1ccc(Oc2ccc(Nc3ncnc4onc(-c5ccccc5)c34)cc2)cc1
inactive: [1] 90.3% | [2] 97.8% | [3] 105% | [4] 88.2% | [5] 96.5% | [9] 96.8% | [7] 94.1% | [8] 77.8%

COC(=O)/C(CCC=C(C)C)=C1\[C@@H](OC(C)=O)C[C@@]2(C)[C@H]1C[C@@H](O)[C@H]1[C@@]3(C)CC[C@H](NC(=O)c4cnccn4)[C@@H](C)[C@@H]3CC[C@@]12C
inactive: [1] 75.8% | [2] 92.5% | [3] 109% | [4] 98.4% | [5] 107% | [9] 96.4% | [7] 99.4% | [8] 87.4%

C=CCN1C(=O)/C(=c2\sc3n(c2=O)NC2C(N=3)N(CC)C(=O)N2CC)c2ccccc21 (stereo not drawn)
inactive: [1] 66.1% | [2] 48.2% | [3] 44.2% | [4] 39.2% | [6] 22.5% | [9] 29.4% | [7] 18.7% | [8] 54.4%

Nc1nc2c(ncn2[C@@H]2O[C@H](CS)[C@@H](O)[C@H]2O)c(=O)[nH]1
inactive: [1] 94.9% | [2] 99.2% | [3] 93.3% | [4] 99.1% | [5] 103% | [9] 99.6% | [7] 104% | [8] 107%

CCOc1ccc(-c2nonc2NC(=O)c2cccc(C)c2)cc1OCC
active: [1] 9.09%
inactive: [2] 79.5% | [3] 89.4% | [10] 96.2% | [5] 68.3% | [6] 68.1% | [9] 85.4% | [7] 67.5% | [8] 84.3%

O=C(Nc1ccc(N2CCNCC2)cn1)c1[nH]ncc1Nc1ncnc2sc3c(c12)CCC3
inactive: [3] 20.7% | [10] 79.8% | [5] 77.6% | [9] 73% | [7] 42.6% | [8] 43.8%
active: [1] -38.2% | [2] -38.9% | [6] -39.3%

CCOC(=O)c1c(Cl)c2c(n1Cc1ccccc1)-c1oncc1CCC2
inactive: [1] 50.6% | [2] 84.3% | [3] 95.3% | [10] 95.2% | [5] 75.1% | [6] 39.5% | [9] 69.7% | [7] 43.5% | [8] 80.7%

CCn1c(SCC(=O)Nc2cc(C(F)(F)F)ccc2Cl)nc2ccccc2c1=O
inactive: [1] 14.2% | [2] 60.9% | [3] 78.3% | [10] 76.5% | [5] 34.2% | [6] 52.4% | [9] 43.8% | [7] 47.3% | [8] 50.6%

O=C(Nc1ccsc1C(=O)NC1CCCCC1)c1ccc(F)cc1
inactive: [1] 70% | [2] 102% | [3] 98.3% | [10] 101% | [5] 90.7% | [6] 111% | [9] 105% | [7] 96.5% | [8] 102%

CCCCc1ccc(NS(=O)(=O)c2cc3c4c(c2)CCN4C(=O)CC3)cc1
active: [7] 7.47%
inactive: [1] 21.9% | [2] 15.9% | [3] 52.5% | [10] 30.8% | [5] 11.3% | [6] 32.2% | [9] 47.8% | [8] 25.4%

COc1cc(/C(C#N)=C/c2nc3c(N4CCOCC4)nc(Cl)nc3n2C)cc(OC)c1OC
active: [1] 7.11% | [6] 0.593% | [9] 0.385% | [7] 8.53%
inactive: [2] 21.8% | [3] 34.6% | [4] 21.9% | [8] 33.9%

CSc1nc2c(c(=O)[nH]1)N=C1c3ccccc3C(=O)C1C(c1ccc(F)cc1)N2 (stereo not drawn)
inactive: [1] 68.4% | [2] 78.9% | [3] 93.6% | [10] 79.4% | [5] 58.3% | [6] 21.7% | [9] 66.8% | [7] 57.5% | [8] 72.9%

CCCN1C(=O)N(CCC)C2C1NN=c1s/c(=C3\C(=O)N(C(C)C)c4ccccc43)c(=O)n12 (stereo not drawn)
inactive: [1] 61.2% | [2] 58.4% | [3] 76% | [4] 42.9% | [9] 30.3% | [7] 44.5% | [8] 28.1%
active: [6] -15%

CCCCCCc1cc2cc(-c3nc4ccccc4[nH]3)c(=Nc3ccccc3C)oc2cc1O
inactive: [2] 55.8% | [3] 57.7% | [10] 67% | [5] 39.5% | [6] 41.9% | [9] 68.8% | [7] 49.9% | [8] 29%
active: [1] -20.2%
